PubChem BioAssay AID1159580 (chemical genetic matrix, 2015)
Several values for one entry are separate records, joined by “and”; a condition that tells them apart may be missing. Equal values may be shown once. The campaign covered roughly 5,500 compounds. About 2,000 (36%) were called active. Not shown: some 18% with an inconclusive outcome. Cut-off read from the data, not from the text of the source: active = normalized growth mostly below about 0.91 (no sharp cut-off); inconclusive = no clear call, values can overlap the other calls; inactive = mostly above about 0.92. The list shows a part of the results.

Experiment: chemical genetic growth profiling, strain panel (AID 1159580);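 note: tested at 20 µM; growth read once vehicle control cultures reached saturation at 30 °C; 1 = growth at the plate median or of vehicle wells; lower values mean less growth of the strain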
Details: S. cerevisiae deletion strains, growth OD

Measured: normalized growth

Cc1cccc(C)c1NC1=NCCCS1
inactive: locus YAL013W, strain DEP1, hits give low values 0.999 | locus YAL021C, strain ccr4, hits give low values 1.03 | locus YAL026C, strain drs2, hits give low values 0.986 | locus YAL030W, strain snc1, hits give low values 1 | locus YAL040C, strain CLN3, hits give low values 0.978 | locus YBL061C, strain skt5, hits give low values 1 | locus YBR009C, strain hhf1, hits give low values 1.02 | locus YBR021W, strain FUR4, hits give low values 0.99 | locus YBR023C, strain chs3, hits give low values 1.02 | locus YBR171W, strain sec66, hits give low values 1.02 | locus YBR229C, strain ROT2, hits give low values 1 | locus YBR231C, strain swc5, hits give low values 0.997 | locus YBR279W, strain paf1, hits give low values 1 | locus YCL011C, strain gbp2, hits give low values 1.02 | locus YCL016C, strain dcc1, hits give low values 1 | locus YCL029C, strain bik1, hits give low values 0.974 | locus YCL061C, strain MRC1 (second series), hits give low values 1.01 | locus YCL061C, strain MRC1, hits give low values 1 | locus YCL069W, strain vba3, hits give low values 1 | locus YCR088W, strain abp1, hits give low values 1 | locus YDL005C, strain med2, hits give low values 0.995 | locus YDL035C, strain GPR1, hits give low values 0.979 | locus YDL040C, strain nat1, hits give low values 1 | locus YDL074C, strain BRE1, hits give low values 1.03 | locus YDL101C, strain DUN1, hits give low values 1 | locus YDL134C, strain PPH21, hits give low values 0.982 | locus YDL185W, strain tfp1, hits give low values 0.947 | locus YDL192W, strain arf1, hits give low values 0.987 | locus YDR001C, strain nth1, hits give low values 1.01 | locus YDR069C, strain doa4, hits give low values 1.02 | locus YDR101C, strain arx1, hits give low values 0.995 | locus YDR137W, strain rgp1, hits give low values 1 | locus YDR150W, strain NUM1, hits give low values 0.996 and 1.01 | locus YDR159W, strain sac3, hits give low values 0.991 | locus YDR162C, strain NBP2, hits give low values 0.97 | locus YDR195W, strain ref2 0.977 | locus YDR297W, strain sur2, hits give low values 1.01 | locus YDR318W, strain mcm21, hits give low values 0.972 | locus YDR334W, strain swr1, hits give low values 1.01 | locus YDR335W, strain msn5, hits give low values 1.01 | locus YDR363W, strain ESC2, hits give low values 1.02 | locus YDR388W, hits give low values 0.994 | locus YDR392W, strain spt3, hits give low values 1.01 | locus YDR502C, strain sam2, hits give low values 0.991 | locus YEL003W, strain gim4, hits give low values 1.01 | locus YEL037C, strain rad23, hits give low values 1.01 | locus YEL061C, strain CIN8 (second series), hits give low values 1.01 | locus YEL061C, strain CIN8, hits give low values 1 | locus YER002W, strain NOP16, hits give low values 1.01 | locus YER015W, strain faa2, hits give low values 1.01 | locus YER016W, strain bim1, hits give low values 1.01 | locus YER110C, hits give low values 0.976 | locus YER111C, strain swi4, hits give low values 1.01 | locus YER155C, strain BEM2 (second series), hits give low values 1.01 | locus YER155C, strain BEM2, hits give low values 0.995 | locus YER167W, strain BCK2, hits give low values 0.99 | locus YFR010W, strain ubp6, hits give low values 1.02 | locus YGL078C, strain dbp3, hits give low values 0.983 | locus YGL086W, strain mad1, hits give low values 0.998 | locus YGL167C, strain pmr1, hits give low values 1.01 | locus YGL173C, strain kem1, hits give low values 1.01 | locus YGL227W, strain vid30, hits give low values 1 | locus YGL240W, strain doc1, hits give low values 0.992 | locus YGL248W, strain PDE1, hits give low values 1.01 | locus YGL253W, strain hxk2, hits give low values 1.01 | locus YGR135W, strain pre9, hits give low values 0.967 | locus YGR229C, strain SMI1, hits give low values 0.996 | locus YGR252W, strain gcn5, hits give low values 1 | locus YHR013C, strain ard1, hits give low values 1.01 | locus YHR027C, strain rpn1, hits give low values 0.992 | locus YHR030C, strain SLT2, hits give low values 0.995 and 1.02 | locus YHR079C, strain IRE1 (second series), hits give low values 0.981 | locus YHR079C, strain IRE1, hits give low values 1.04 | locus YHR094C, strain hxt1, hits give low values 0.989 | locus YHR129C, strain ARP1, hits give low values 0.988 | locus YHR142W, strain chs7, hits give low values 1.01 | locus YHR200W, strain rpn10, hits give low values 0.96 | locus YIL066C, strain RNR3, hits give low values 1 | locus YIL073C, strain SPO22, hits give low values 0.86 | locus YIL125W, strain kgd1, hits give low values 0.987 | locus YIR030C, strain dcg1, hits give low values 0.975 | locus YJL092W, strain hpr5, hits give low values 1 | locus YJL095W, strain BCK1 (second series), hits give low values 1 | locus YJL095W, strain BCK1, hits give low values 1.03 and 1.04 | locus YJL115W, strain asf1, hits give low values 1.01 | locus YJL129C, strain trk1, hits give low values 1 | locus YJL134W, strain LCB3, hits give low values 0.994 | locus YJL154C, strain vps35, hits give low values 1.01 | locus YJL164C, strain tpk1, hits give low values 1.01 | locus YJL166W, strain qcr8, hits give low values 1.01 | locus YJL168C, strain set2, hits give low values 0.99 | locus YJL187C, strain SWE1 (second series), hits give low values 1.03 | locus YJR043C, strain POL32, hits give low values 1.02 | locus YJR066W, strain TOR1, hits give low values 0.955
